Source: PubChem (National Center for Advancing Translational Sciences (NCATS))
CHX counter: Cycloheximide Counterscreen for Small Molecule Inhibitors of Shiga Toxin | cell reporter, cycloheximide protein synthesis inhibition counterscreen | max response, % | 300,000 compounds, 12% hits | AID 2314, 2010; in the data active = max response mostly above about 13%, no sharp cut-off; inactive = mostly below about 14%; also: read at 38.3 µM for the half of the compounds with a filed dose; 0% is about no effect
SARS PLP yeast: qHTS of Yeast-based Assay for SARS-CoV PLP; 330,000 compounds, 0.19% hits; S. cerevisiae expressing SARS-CoV PLpro, growth rescue; AID 485353, 2010; Potency, µM (doses to about 32.9 µM), without a hit: at the top dose activity, positive = growth rescue, most hits filed as activators; also: potency is read from the fitted curve at half-maximal effect; 0% is about no effect; nearly all actives have a fitted effect of over 55% in size
NS1 function inh: qHTS Assay for Inhibitors of Influenza NS1 Protein Function. 270,000 compounds, 0.4% hits. Potency, µM (titrated, usually from 46.1 µM), without a hit: top-dose activity, positive = more growth; also: potency is read from the fitted curve at half-maximal effect; actives are rising curves; nearly all actives have a fitted effect of over 50% in size
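OD600 was taken as the measure of yeast growth restored by compound in an NS1-expressing S. cerevisiae strain. Cells had been washed out of glucose medium and diluted 1:100 into galactose -URA medium, pH 6.0.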
Shiga inhibitor: A qHTS for Small Molecule Inhibitors of Shiga Toxin; inhibition, % at 38.7 µM; 290,000 compounds, 9.2% hits; Vero cells, Shiga toxin protein synthesis inhibition reporter; in the data active = inhibition mostly above about 28%, no sharp cut-off; inactive = mostly below about 43%; also: 0% is about no effect
The depositor's hits bear a star. Shown are actives, neighbours in structure and some others; about 12% of the full set was active somewhere. Unless noted, calls follow the shape of the full dose curve.

What do the screens show for `CCOC(=O)N1CCN(CC(=O)Nc2nc3ccccc3s2)CC1`?
CHX counter: -2; SARS PLP yeast: 3%; NS1 function inh: -11%

Results for COC(=O)c1ccc(C(=O)NC(=S)Nc2nc3c(s2)CCCC3)cc1 ?
CHX counter: 20*; SARS PLP yeast: -2%; NS1 function inh: 13%; Shiga inhibitor: 63

Results for O=C(COC(=O)c1cccc([N+](=O)[O-])c1)NCc1cccs1 ?
CHX counter: 6; SARS PLP yeast: 4%; NS1 function inh: -3%; Shiga inhibitor: 18

What do the screens show for `CN(Cc1ccccc1Cl)C(=O)c1cnccc1C(F)(F)F`?
CHX counter: 8; SARS PLP yeast: 1%; NS1 function inh: 0%; Shiga inhibitor: -8

Results for Cc1ccc(-c2nnc(N)s2)cc1 ?
CHX counter: 43*; SARS PLP yeast: -39%; NS1 function inh: -5%; Shiga inhibitor: 66*

Results for COc1ccc(CN(C(=O)c2oc3cc(C)ccc3c2C)C2CCS(=O)(=O)C2)cc1OC (stereo not drawn) ?
CHX counter: -1; SARS PLP yeast: 4%; NS1 function inh: 2%; Shiga inhibitor: 1

What do the screens show for `CSc1cccc(NC(=O)Nc2ccccc2C(N)=O)c1`?
CHX counter: 47*; SARS PLP yeast: 3%; NS1 function inh: -4%; Shiga inhibitor: 39*

How did Cc1ccc(OCC(=O)c2cc(C)n(Cc3cccs3)c2C)c([N+](=O)[O-])n1 do in these assays?
CHX counter: 36*; SARS PLP yeast: -1%; NS1 function inh: 4%; Shiga inhibitor: 31

Results for Cc1ccccc1-c1cc2nc(C)c(C)c(=O)n2[nH]1 ?
CHX counter: 23*; SARS PLP yeast: 0%; NS1 function inh: 4%; Shiga inhibitor: 36*

How did COc1ccccc1N1CCN(/N=C/C=C/c2ccccc2[N+](=O)[O-])CC1 do in these assays?
CHX counter: 13; SARS PLP yeast: 0%; NS1 function inh: 5%; Shiga inhibitor: 67*

Results for O=C(COC(=O)C1CCC1)c1c[nH]c2ccccc12 ?
SARS PLP yeast: -1%

Results for Cc1ccc(S(=O)(=O)Nc2cccc(C(=O)NCC(C)(C)N3CCOCC3)c2)cc1F ?
SARS PLP yeast: -5%

Results for CN1CCN(C2=C(Cl)C(=O)N(c3ccc(Cl)cc3)C2=O)CC1 ?
CHX counter: 9; SARS PLP yeast: -4%; NS1 function inh: 0%; Shiga inhibitor: 25

What do the screens show for `Cc1cc(=O)oc2cc(OCC(=O)NC3CCCCC3)ccc12`?
CHX counter: 22*; SARS PLP yeast: 1%; NS1 function inh: -2%; Shiga inhibitor: 6

How did CCc1ccc(-c2nc(CS(=O)CC(=O)NCCCN3CCC(C)CC3)c(C)o2)cc1 (stereo not drawn) do in these assays?
CHX counter: 19*; SARS PLP yeast: -2%; NS1 function inh: 6%; Shiga inhibitor: 19

How did Cc1cccc(NC(=O)c2ccc3ccccc3n2)c1C do in these assays?
CHX counter: 23*; SARS PLP yeast: -11%; NS1 function inh: -7%; Shiga inhibitor: 186*

Results for Cc1ccc(C)c(N(CC(=O)NC2CCCC2)C(=O)CCC(=O)Nc2nccs2)c1 ?
CHX counter: -4; SARS PLP yeast: 2%; NS1 function inh: 0%; Shiga inhibitor: 26

How did CN(C)CCCN(C(=O)c1ccc(S(=O)(=O)N2CCc3ccccc32)cc1)c1nc2ccc(Cl)cc2s1 do in these assays?
CHX counter: 10; SARS PLP yeast: -4%; NS1 function inh: 22%; Shiga inhibitor: -16

How did COC(=O)c1nccc2c1[nH]c1ccccc12 do in these assays?
SARS PLP yeast: 2%

What do the screens show for `COc1ccc(CCNC(=O)C2Cc3ccccc3C(=O)O2)cc1` (stereo not drawn)?
CHX counter: 15; SARS PLP yeast: -7%; Shiga inhibitor: -12

Results for COc1cccc(/C=C/C(=O)Nc2ccc(N3CCOCC3)cc2)c1OC ?
CHX counter: 18*; SARS PLP yeast: -20%; NS1 function inh: -8%; Shiga inhibitor: 51

Results for COc1cc(SC)ccc1C(=O)OCC(=O)NCCNC(=O)COC(=O)c1ccc(SC)cc1OC ?
CHX counter: -3; SARS PLP yeast: -2%; NS1 function inh: 2%; Shiga inhibitor: -12

Results for CCCCCn1ncc2c3sc(C)cc3n(C)c2c1=O ?
CHX counter: 32*; Shiga inhibitor: 91*

Results for CC(C)OCCCn1c(SCC(=O)Nc2ccccc2C(F)(F)F)nc2nccnc2c1=O ?
CHX counter: -3; SARS PLP yeast: -1%; NS1 function inh: -2%; Shiga inhibitor: 16

Results for C/C(=N\Nc1ccc(C(=O)O)cc1)c1ccc(Br)cc1 ?
CHX counter: 21*; SARS PLP yeast: -3%; NS1 function inh: -51%; Shiga inhibitor: 42*

What do the screens show for `CC(C)NC(=O)C1COc2ccccc2O1` (stereo not drawn)?
CHX counter: 9; SARS PLP yeast: 0%; NS1 function inh: 5%; Shiga inhibitor: 17

How did O=C(N/N=C/c1cc([N+](=O)[O-])ccc1O)Nc1ccccc1 do in these assays?
CHX counter: 11; SARS PLP yeast: -2%; NS1 function inh: -3%; Shiga inhibitor: 15

How did CC(C)CCNC(=O)c1cc2c(s1)-c1ccccc1S(=O)(=O)C2 do in these assays?
CHX counter: 16*; SARS PLP yeast: 0%; NS1 function inh: 9%; Shiga inhibitor: 15

What do the screens show for `Oc1ccc(Cl)cc1CNCc1cccc2ccccc12`?
SARS PLP yeast: 0%

What do the screens show for `Cn1cccc1/C=N/NC(=O)Cc1cccs1`?
CHX counter: 11; SARS PLP yeast: 0%; NS1 function inh: -1%; Shiga inhibitor: 49*

What do the screens show for `COCC(C)n1c(C)cc(C(=O)COC(=O)CNC(=O)c2ccccc2)c1C` (stereo not drawn)?
CHX counter: 53*; SARS PLP yeast: -5%; NS1 function inh: 7%; Shiga inhibitor: 86*

What do the screens show for `CSc1ccc(/C=C/c2ccc3cccc(O)c3n2)cc1`?
CHX counter: 44*; SARS PLP yeast: -24%; NS1 function inh: 2%; Shiga inhibitor: 115*

Results for O=C(Nc1ccc2c(c1)OCCO2)c1cccc(C(=O)Nc2ccc3c(c2)OCCO3)c1 ?
CHX counter: 34*; SARS PLP yeast: -2%; NS1 function inh: 10%; Shiga inhibitor: 37*

How did Cc1ccc2nc(-c3ccc4c(c3)NC(=O)CO4)cn2c1 do in these assays?
CHX counter: 42*; SARS PLP yeast: -1%; NS1 function inh: -2%; Shiga inhibitor: 72*

Results for CC(NC(=O)c1ccc(OC2CCN(C(=O)c3cccnc3)CC2)cc1)C1CC1 (stereo not drawn) ?
CHX counter: -3; SARS PLP yeast: -1%; NS1 function inh: -1%; Shiga inhibitor: -8

Results for O=C1/C(=C/c2ccncc2)Cc2ccccc21 ?
SARS PLP yeast: -1%

Results for Cc1nn2cc(-c3ccc(Cl)cc3)cnc2c1Cl ?
CHX counter: 29*; SARS PLP yeast: 0%; Shiga inhibitor: 49*
